Test results from PubChem BioAssay AID2221 (Broad Institute, 2009).
Out of some 290,000 compounds screened, about 2,200 (0.76%) were called active. Many of the other results were omitted from the sample, so actives are more common in it than they were. Unmarked numbers belong to inactive results. No stated cut-off is given here; in the data, active means inhibition above about 30%; inconclusive means no clear call, values can overlap the other calls; inactive means below that.

What follows are compounds tested against Protein RecA (Mycobacterium tuberculosis (strain ATCC 25618 / H37Rv)) (UniProt P9WHJ3) (assay: Mtb RecA intein splicing inhibitors, primary screen, biochemical, fluorescence, HTS (AID 2221;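 further: 0% = vehicle wells and 100% = reference inhibitor control wells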)). Conditions: cell-free RecA intein splicing, stronger effect = higher value, concentration not given here.
Chain of Protein RecA (Mycobacterium tuberculosis (strain ATCC 25618 / H37Rv)) (P9WHJ3 whole entry, looked up): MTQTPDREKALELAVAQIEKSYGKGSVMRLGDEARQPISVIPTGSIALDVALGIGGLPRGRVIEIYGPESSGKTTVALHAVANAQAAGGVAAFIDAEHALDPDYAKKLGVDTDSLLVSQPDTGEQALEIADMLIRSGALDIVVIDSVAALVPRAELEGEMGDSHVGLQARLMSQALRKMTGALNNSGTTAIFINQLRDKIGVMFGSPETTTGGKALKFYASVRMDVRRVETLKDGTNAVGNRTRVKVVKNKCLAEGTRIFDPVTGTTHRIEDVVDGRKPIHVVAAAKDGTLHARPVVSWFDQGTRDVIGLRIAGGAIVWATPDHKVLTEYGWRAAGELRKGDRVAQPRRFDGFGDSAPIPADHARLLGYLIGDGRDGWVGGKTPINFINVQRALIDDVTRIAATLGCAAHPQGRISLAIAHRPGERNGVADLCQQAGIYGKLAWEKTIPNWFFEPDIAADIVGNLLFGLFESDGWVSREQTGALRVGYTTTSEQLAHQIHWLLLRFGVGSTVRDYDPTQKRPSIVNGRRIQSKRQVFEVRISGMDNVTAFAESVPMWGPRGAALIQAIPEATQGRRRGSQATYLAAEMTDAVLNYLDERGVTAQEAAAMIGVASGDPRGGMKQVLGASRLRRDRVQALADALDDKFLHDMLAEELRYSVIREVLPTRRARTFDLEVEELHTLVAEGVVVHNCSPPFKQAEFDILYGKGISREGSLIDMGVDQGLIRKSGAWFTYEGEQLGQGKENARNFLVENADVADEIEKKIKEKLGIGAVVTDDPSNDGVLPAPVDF
`CCc1ccc2nc(Nc3ncc(C(C)=O)c(C)n3)nc(C)c2c1` gave an inhibition of 1.55%.
With `CCCn1nc(C(=O)NNC(=O)CSCC(=O)Nc2cc(C)on2)c2ccccc2c1=O` the inhibition was 1.67%.
`COc1cc(C(F)(F)F)nc2c(Br)c(C(C)(C)C)nn12` gave an inhibition of 0.549%.
`CC(=O)N(Cc1cc(=O)[nH]c2ccccc12)c1ccc(C)cc1C` showed an inhibition of 2.74%.
`CC(=O)C12CC(C)=C(C)CC1CC1C3CCC4=CC(=O)CCC4(C)C3CCC12C` (centres undefined) was tested, and the inhibition was 36% (active).
Compound `Cc1n[nH]c(C)c1S(=O)(=O)N1CCCC(C(=O)Nc2ccc(Br)cc2)C1` (centres undefined) has an inhibition of -13.2%.
With `COc1ccc2sc(N(CCCN(C)C)C(=O)c3ccc(S(=O)(=O)N(C)C4CCCCC4)cc3)nc2c1` the inhibition was 2.28%.
With `COc1ccc(C(CCN(Cc2ccc(OC)c(OC)c2)C(=O)CCl)c2ccccc2)cc1` (centres undefined) the inhibition was 77.7% (active).
`CCOC(=O)C1=C(C)OC(N)=C(C#N)C1c1cncc(-c2ccc(F)cc2)c1` (centres undefined) showed an inhibition of 2.26%.
With `Cc1ccc(NC(=O)c2cnc(SCC(=O)NCC3CCCO3)n(C)c2=O)cc1` (centres undefined) the inhibition was 35.1% (active).
Work on `CCCCN1C(=O)/C(=C(/C#N)C(N)=O)c2ccccc21` yielded an inhibition of 1.79%.
With `Cn1c(SCC(=O)c2ccccc2)ncc(C(=O)Nc2ccc(F)cc2)c1=O` the inhibition was -0.487%.
`COC(=O)C1=C(C)OC(N)=C(C#N)C1c1cc(OC)ccc1OC` (centres undefined) was tested, and the inhibition was -1.82%.
For `CCCCC(O)(CCCC)C(=O)NN(C(=O)CCl)c1ccccc1`, the inhibition was 42.8% (active).
`COc1ccc(N2CCN(C(=O)C3CCN(S(=O)(=O)c4ccc(C)cc4)CC3)CC2)cc1` showed an inhibition of -2.81%.
Work on `Cc1ccc(OCc2nc3ccccc3n2C)cc1` yielded an inhibition of 1.88%.
`O=C(CCCN1C(=O)/C(=C/c2cccs2)SC1=S)Nc1ccc(O)cc1` was tested, and the inhibition was 59% (active).
`COc1cccc(/C=N/Nc2cc(C)nc(-c3ccccc3O)n2)c1O` was tested, and the inhibition was 38.8% (active).
`CSc1ncc(Cl)c(C(=O)Nc2cc(C)ccc2C)n1` gave an inhibition of -0.95%.
`CC(CO)(CO)NC(=O)c1ccc(=O)[nH]n1` gave an inhibition of 0.0563%.
Work on `COCCc1nn2c(=O)cc(COC(=O)c3cc(OC)c(OC)c(OC)c3)nc2s1` yielded an inhibition of 0.818%.
In the case of `Cc1ccc(/C=C2\SC(=S)N(CCC(=O)Nc3ccc(O)cc3)C2=O)cc1`, the inhibition was 3.35%.
In the case of `NCCCC[C@@H]1NC(=O)[C@H](CCC(=O)O)NC(=O)c2cc([N+](=O)[O-])cc(I)c2NCC[C@@H](C(N)=O)NC1=O`, the inhibition was 0.579%.
Work on `COc1ccccc1NC(=O)/C=C/C(=O)O` yielded an inhibition of -1.49%.
For `O=C(COc1ccc(Cl)cc1Cl)NCCCNC(=O)c1cnccn1`, the inhibition was 1.17%.
With `COc1ccc(N(CC(=O)NCC2CCCO2)C(=O)CCC(=O)Nc2nccs2)c(OC)c1` (centres undefined) the inhibition was 1.28%.
For `O=c1[nH]c2ccccc2n2c(-c3ccccc3)nnc12`, the inhibition was 33.2% (active).
`COC(=O)c1sc(-c2ccc(C(C)(C)C)cc2)cc1NC(=O)/C=C/C(=O)O` was tested, and the inhibition was 88.1% (active).
For `Cc1ccc(NC(=O)N2CCSc3ccccc32)cc1`, the inhibition was -0.155%.
With `Oc1ccc(/C=N/NC2=NCCCCC2)c(O)c1` the inhibition was -9.19%.
With `O=C(CCl)Nc1cccc(CP(=O)(c2ccccc2)c2ccccc2)c1` the inhibition was 35.8% (active).
`Cc1c(Cl)cccc1NC(=O)CCC(=O)N/N=C/c1ccco1` gave an inhibition of -1.26%.
Compound `O=C(c1cccc(N2CCCC2=O)c1)N1CCOCC1` has an inhibition of 2.18%.
With `COCCCC1CCN(C(=O)C2CCC(=O)N(C3CCCCCC3)C2)CC1` (centres undefined) the inhibition was -0.89%.
With `CC(=O)c1sc(NC(=O)C2=NN(c3ccccc3)C(=O)CC2)nc1C` the inhibition was -1.59%.
For `O=C(N/N=C/c1c(Cl)[nH]c2ccccc12)c1sc2ccccc2c1Cl`, the inhibition was 3.69%.
`C=CCN(C(=O)Nc1ccc2oc(C)nc2c1)c1ccccc1` showed an inhibition of 1.61%.
`CC(=O)C1C(c2cccc(Oc3ccccc3)c2)NC(=O)NC1(O)C(F)(F)F` (centres undefined) was tested, and the inhibition was -2.89%.
`NNC(=O)C1CC(O)CN1S(=O)(=O)c1ccc(Cl)cc1` (centres undefined) gave an inhibition of 0.0391%.
`CC(C)(C)OC(=O)c1c(N)n(CCCN2CCCC2=O)c2nc3ccccc3nc12` showed an inhibition of -350%.
With `CSc1nnc(NC(=O)c2nc(S(=O)(=O)Cc3ccc(C)cc3)ncc2Cl)s1` the inhibition was 82.8% (active).
For `CC(=O)O[C@]1(C(C)=O)CC[C@H]2[C@@H]3C=C(C)C4=CC(=O)CC[C@]4(C)[C@H]3CC[C@@]21C`, the inhibition was 11%.
`CCC(C)[C@H](NC(=O)N1CCn2c1nc1ccccc12)C(=O)NCc1ccc(OC)cc1` (some centres undefined) gave an inhibition of 2.07%.
`Cc1ccc(CC2CC(=O)N(c3nc(C)cc(C)n3)C2=O)cc1` (centres undefined) showed an inhibition of -1.07%.
`COc1cccc(Nc2nc(N)c([N+](=O)[O-])c(NCc3ccco3)n2)c1` was tested, and the inhibition was 9.57%.
For `CCc1c(-c2ccccc2)nc(N)c(C#N)c1-c1cccs1`, the inhibition was 4.71%.
For `O=C(c1ccc[nH]c1=S)N1CCN(S(=O)(=O)c2ccc(Br)cc2Cl)CC1`, the inhibition was -3.23%.
`COc1ccc(-c2ccc(CCC(=O)O)n2NC(=O)c2ccc(C(C)(C)C)cc2)cc1` showed an inhibition of 3.63%.
`COc1ccc(-c2cc(C(=O)Nc3ccccc3O)c3ccccc3n2)cc1` showed an inhibition of -0.565%.
Compound `O=c1oc2ccccc2cc1-c1csc(Nc2ccc(O)cc2)n1` has an inhibition of -3.92%.
With `CCOC(=O)C(C)n1cnc2c(nnn2-c2ccc(F)cc2)c1=O` (centres undefined) the inhibition was -0.542%.
Work on `CCCC(O)(CCC)C(=O)NN(C(=O)CCl)c1cccc(C)c1` yielded an inhibition of 18.1%.
`CCCCCCCCCCOC(=O)Cn1c(COc2ccc(C)cc2)[n+](C)c2ccccc21` was tested, and the inhibition was 51.7% (active).
`CCSc1nnc(NC(=O)c2ccc(C)cc2)s1` gave an inhibition of 2.42%.
`Cc1ccc(NC(=O)OCc2cncs2)cc1` gave an inhibition of -1.45%.
Compound `CCN(CC)CC(=O)Nc1sc2c(c1C(=O)c1ccccc1C)CCC2` has an inhibition of 11.9%.
Compound `NC(=O)c1cc(S(=O)(=O)NCCCc2ccco2)cs1` has an inhibition of -6.35%.
With `Brc1ccc(-c2n(-c3ccccn3)c3ccccc3[n+]2-c2ccccn2)cc1` the inhibition was 6.87%.
`CN(C(=O)CSc1nnc(N)s1)c1c(N)n(Cc2ccccc2)c(=O)[nH]c1=O` gave an inhibition of -0.327%.
